The values that follow come from PMC7862700, “An all-to-all approach to the identification of sequence-specific readers for epigenetic DNA modifications on cytosine”.

Assay in all cases: DAPPL (digital affinity profiling via proximity ligation, sequencing); 10 mM Tris-HCl pH 7.5, 50 mM NaCl, 1 mM DTT, 4% glycerol, room temperature, 30 min; GST-TFs on glutathione beads, 16-mer random dsDNA library, 0.1% formaldehyde crosslink after washing; high values mean tight binding
Experiment [1] deals with T1, FEV (Homo sapiens, UniProt Q99581 1-238).
T1 sequence: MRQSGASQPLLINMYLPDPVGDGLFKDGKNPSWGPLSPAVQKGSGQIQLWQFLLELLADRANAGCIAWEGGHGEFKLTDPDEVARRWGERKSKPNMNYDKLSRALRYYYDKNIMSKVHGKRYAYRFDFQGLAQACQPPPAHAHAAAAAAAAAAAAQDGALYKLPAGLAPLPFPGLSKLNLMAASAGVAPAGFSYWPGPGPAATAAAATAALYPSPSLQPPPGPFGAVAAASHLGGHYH
Conditions: protein: recombinant; tags: N-terminal GST; dsDNA, one strand shown. The procedure, abridged: (§1)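 After expression in yeast as GST fusions, human transcription factors were bound to glutathione beads, DNA-barcoded and mixed with a tag-only sample. The pools were incubated with 200 nmole of a 16-mer random double-stranded DNA library in Tris/NaCl/DTT/glycerol buffer (30 min, room temperature), washed and crosslinked with 0.1% formaldehyde. Proximity ligation with BsaI/T4 ligase ran for 1 h at 37 °C, before PCR amplification and sequencing on an Illumina NextSeq500. Binding signal is a hexamer's read frequency for a factor divided by its frequency for the tag-only sample.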

Experiment [2] concerns the target ETV5 (Homo sapiens, UniProt P41161 1-510). Particulars: protein: recombinant; tags: N-terminal GST; dsDNA, one strand shown. The procedure, abridged: as §1
Experiment [3] has as its target HSF1 (Homo sapiens, UniProt Q00613 1-529). Conditions: protein: recombinant; tags: N-terminal GST; chain copies: 3; dsDNA, one strand shown. In short, it runs like this: as §1
The target of experiment [4] is T2, SPIC (Homo sapiens, UniProt Q8N5J4 1-248).
T2 sequence: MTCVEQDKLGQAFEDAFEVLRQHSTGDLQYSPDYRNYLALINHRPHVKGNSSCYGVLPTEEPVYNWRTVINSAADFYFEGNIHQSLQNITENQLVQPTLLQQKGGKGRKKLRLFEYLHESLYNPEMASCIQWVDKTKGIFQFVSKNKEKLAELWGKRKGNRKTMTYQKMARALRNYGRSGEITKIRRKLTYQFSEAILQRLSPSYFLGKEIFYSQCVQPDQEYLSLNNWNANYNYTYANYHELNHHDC
Conditions: protein: recombinant; tags: N-terminal GST; dsDNA, one strand shown. In short, it runs like this: as §1

Experiment [5] addresses ELF4 (Homo sapiens, UniProt Q99607 1-663). Conditions: protein: recombinant; tags: N-terminal GST; dsDNA, one strand shown. The procedure, abridged:
as §1

The target in experiment [6] is T3, ELK4 (Homo sapiens, UniProt P28324-2 1-405).
T3 sequence: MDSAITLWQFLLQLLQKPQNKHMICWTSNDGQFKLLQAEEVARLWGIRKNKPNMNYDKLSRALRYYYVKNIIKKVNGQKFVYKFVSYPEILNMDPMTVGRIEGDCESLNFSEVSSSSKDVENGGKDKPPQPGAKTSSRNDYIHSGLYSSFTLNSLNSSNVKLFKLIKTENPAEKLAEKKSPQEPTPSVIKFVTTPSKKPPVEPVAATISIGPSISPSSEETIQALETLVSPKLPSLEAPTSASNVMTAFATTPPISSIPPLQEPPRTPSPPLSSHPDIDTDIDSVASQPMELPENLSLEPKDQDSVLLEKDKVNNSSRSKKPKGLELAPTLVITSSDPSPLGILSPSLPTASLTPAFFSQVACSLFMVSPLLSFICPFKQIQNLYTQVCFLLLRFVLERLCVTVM
Conditions: protein: recombinant; tags: N-terminal GST; dsDNA, one strand shown. In short, it runs like this: as §1

Experiment [7] concerns the target T4, ETV2 (Homo sapiens, UniProt O00321 1-342).
T4 sequence: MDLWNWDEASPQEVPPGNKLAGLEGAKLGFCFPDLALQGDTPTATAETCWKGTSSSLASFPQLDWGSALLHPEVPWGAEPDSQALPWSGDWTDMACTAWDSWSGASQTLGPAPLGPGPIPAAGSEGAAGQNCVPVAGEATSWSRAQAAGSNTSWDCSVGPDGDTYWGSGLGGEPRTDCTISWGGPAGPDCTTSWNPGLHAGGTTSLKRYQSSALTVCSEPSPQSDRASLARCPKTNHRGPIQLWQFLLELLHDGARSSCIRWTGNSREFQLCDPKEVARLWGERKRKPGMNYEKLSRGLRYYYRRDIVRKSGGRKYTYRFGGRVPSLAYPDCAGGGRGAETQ
Conditions: protein: recombinant; tags: N-terminal GST; dsDNA, one strand shown. The procedure, abridged: as §1

Experiment [8] concerns the target T5, ELF3 (Homo sapiens, UniProt P78545 1-371).
T5 sequence: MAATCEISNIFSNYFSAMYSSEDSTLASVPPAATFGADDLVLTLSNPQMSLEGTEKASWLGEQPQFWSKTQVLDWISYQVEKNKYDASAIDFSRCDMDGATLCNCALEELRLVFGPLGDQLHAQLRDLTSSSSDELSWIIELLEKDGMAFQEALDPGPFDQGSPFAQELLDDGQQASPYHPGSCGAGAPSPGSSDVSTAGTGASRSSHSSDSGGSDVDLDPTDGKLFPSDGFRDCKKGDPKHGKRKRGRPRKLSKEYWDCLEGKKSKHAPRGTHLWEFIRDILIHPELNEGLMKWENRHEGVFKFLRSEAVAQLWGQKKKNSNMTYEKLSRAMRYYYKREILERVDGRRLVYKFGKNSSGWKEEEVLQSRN
Particulars: protein: recombinant; tags: N-terminal GST; dsDNA, one strand shown. In short, it runs like this:
as §1

Experiment [9] has as its target CRX (Homo sapiens, UniProt O43186 1-299). Particulars: protein: recombinant; tags: N-terminal GST; dsDNA, one strand shown. In short, it runs like this:
as §1

Experiment [10] deals with ETV1 (Homo sapiens, UniProt P50549 1-477). Particulars: protein: recombinant; tags: N-terminal GST; dsDNA, one strand shown. The procedure, abridged: as §1
Sequence of ETV1 (P50549 whole entry): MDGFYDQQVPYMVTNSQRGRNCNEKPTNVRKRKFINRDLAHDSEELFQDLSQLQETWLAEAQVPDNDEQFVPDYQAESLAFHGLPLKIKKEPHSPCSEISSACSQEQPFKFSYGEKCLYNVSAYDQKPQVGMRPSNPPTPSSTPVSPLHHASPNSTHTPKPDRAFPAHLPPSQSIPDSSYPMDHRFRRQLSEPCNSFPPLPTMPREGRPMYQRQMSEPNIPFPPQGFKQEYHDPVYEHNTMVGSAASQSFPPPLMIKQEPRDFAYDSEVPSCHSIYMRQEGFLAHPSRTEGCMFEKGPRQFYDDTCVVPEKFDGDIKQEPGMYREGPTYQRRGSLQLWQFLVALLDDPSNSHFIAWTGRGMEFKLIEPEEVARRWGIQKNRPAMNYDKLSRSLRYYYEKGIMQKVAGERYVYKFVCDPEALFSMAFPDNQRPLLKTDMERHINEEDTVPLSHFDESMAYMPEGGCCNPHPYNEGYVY
For experiment [11], the target named is T6, ERF (Homo sapiens, UniProt P50548 1-548).
T6 sequence: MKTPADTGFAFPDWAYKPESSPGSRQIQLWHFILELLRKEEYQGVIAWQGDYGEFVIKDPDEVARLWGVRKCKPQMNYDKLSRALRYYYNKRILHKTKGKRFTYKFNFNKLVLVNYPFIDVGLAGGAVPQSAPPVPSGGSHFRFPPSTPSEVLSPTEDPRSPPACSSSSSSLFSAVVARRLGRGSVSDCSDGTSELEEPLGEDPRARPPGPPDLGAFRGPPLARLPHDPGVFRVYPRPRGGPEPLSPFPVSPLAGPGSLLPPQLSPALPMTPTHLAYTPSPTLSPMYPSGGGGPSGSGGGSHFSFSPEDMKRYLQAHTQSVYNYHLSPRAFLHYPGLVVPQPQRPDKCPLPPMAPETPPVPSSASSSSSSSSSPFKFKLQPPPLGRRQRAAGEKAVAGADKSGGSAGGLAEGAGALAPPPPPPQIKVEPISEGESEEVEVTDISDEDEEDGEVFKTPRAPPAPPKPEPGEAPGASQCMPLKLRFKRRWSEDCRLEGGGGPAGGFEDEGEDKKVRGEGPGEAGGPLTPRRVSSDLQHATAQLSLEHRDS
Particulars: protein: recombinant; tags: N-terminal GST; dsDNA, one strand shown. In short, it runs like this: as §1

Experiment [12] deals with T7, ETV3L (Homo sapiens, UniProt Q6ZN32 1-361).
T7 sequence: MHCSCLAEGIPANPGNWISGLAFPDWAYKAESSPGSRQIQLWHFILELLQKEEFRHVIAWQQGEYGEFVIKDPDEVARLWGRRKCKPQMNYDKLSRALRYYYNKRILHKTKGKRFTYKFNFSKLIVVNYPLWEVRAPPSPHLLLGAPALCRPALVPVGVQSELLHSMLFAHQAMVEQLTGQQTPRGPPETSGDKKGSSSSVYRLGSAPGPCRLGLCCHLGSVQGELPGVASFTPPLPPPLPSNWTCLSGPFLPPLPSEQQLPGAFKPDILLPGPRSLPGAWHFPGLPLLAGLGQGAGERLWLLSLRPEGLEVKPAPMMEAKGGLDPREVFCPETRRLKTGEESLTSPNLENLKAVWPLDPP
Conditions: protein: recombinant; tags: N-terminal GST; dsDNA, one strand shown. The procedure, abridged: as §1

In experiment [13] the target is T8, ETS2 (Homo sapiens, UniProt P15036 1-469).
T8 sequence: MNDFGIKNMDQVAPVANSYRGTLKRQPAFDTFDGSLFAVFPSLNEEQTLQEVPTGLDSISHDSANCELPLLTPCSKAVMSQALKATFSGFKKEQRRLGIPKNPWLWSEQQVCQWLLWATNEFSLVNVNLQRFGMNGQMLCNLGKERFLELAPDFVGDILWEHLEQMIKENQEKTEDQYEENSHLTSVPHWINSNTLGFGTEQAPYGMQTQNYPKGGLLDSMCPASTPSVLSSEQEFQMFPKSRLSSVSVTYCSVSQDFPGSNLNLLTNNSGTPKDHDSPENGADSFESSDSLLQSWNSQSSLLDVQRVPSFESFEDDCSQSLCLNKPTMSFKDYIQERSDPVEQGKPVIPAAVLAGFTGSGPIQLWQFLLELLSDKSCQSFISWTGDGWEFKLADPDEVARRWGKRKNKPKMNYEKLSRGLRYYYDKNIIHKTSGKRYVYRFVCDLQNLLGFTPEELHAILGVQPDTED
Particulars: protein: recombinant; tags: N-terminal GST; dsDNA, one strand shown. The procedure, abridged:
as §1

The target in experiment [14] is T9, SPDEF (Homo sapiens, UniProt O95238 1-335).
T9 sequence: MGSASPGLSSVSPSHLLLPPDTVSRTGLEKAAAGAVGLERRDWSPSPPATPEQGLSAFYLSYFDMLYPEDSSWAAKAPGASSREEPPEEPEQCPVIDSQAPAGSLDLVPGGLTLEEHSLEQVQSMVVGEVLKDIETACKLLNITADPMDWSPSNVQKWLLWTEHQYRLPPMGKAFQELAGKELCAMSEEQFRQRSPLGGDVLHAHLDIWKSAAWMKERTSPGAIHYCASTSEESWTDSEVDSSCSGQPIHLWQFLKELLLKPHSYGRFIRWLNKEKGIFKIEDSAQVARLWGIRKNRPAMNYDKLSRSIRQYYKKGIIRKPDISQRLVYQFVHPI
Conditions: protein: recombinant; tags: N-terminal GST; dsDNA, one strand shown. In short, it runs like this:
as §1

The target in experiment [15] is T10, ETV7 (Homo sapiens, UniProt Q9Y603 1-341).
T10 sequence: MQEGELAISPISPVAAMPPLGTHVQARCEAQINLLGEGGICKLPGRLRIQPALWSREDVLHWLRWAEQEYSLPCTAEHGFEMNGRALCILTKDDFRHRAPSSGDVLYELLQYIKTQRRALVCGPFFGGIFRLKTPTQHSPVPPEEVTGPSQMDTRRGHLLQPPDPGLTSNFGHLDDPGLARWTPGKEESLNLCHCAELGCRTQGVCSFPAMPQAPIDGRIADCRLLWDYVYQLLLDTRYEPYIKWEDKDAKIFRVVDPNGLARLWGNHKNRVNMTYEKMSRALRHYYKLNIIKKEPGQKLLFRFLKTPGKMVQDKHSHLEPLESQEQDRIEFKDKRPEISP
Particulars: protein: recombinant; tags: N-terminal GST; dsDNA, one strand shown. In short, it runs like this:
as §1

Experiment [16] addresses T11, ELF5 (Homo sapiens, UniProt Q9UKW6-2 1-255).
T11 sequence: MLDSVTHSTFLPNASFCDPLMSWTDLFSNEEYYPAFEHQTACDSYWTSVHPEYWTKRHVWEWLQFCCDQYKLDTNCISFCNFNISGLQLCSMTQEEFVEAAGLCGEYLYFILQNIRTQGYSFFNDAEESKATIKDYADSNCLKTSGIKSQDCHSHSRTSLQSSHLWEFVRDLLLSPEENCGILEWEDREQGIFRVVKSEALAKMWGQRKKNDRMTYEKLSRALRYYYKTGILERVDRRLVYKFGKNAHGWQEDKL
Conditions: protein: recombinant; tags: N-terminal GST; dsDNA, one strand shown. The procedure, abridged: as §1

The target of experiment [17] is T12, ETV3 (Homo sapiens, UniProt P41162-2 1-143).
T12 sequence: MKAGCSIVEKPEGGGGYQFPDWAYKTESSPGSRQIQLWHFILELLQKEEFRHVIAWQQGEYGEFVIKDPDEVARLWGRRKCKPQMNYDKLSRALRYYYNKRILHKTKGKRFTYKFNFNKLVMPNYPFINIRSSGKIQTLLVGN
Conditions: protein: recombinant; tags: N-terminal GST; dsDNA, one strand shown. In short, it runs like this: as §1

For experiment [18], the target named is ETV6 (Homo sapiens, UniProt P41212 1-452). Particulars: protein: recombinant; tags: N-terminal GST; dsDNA, one strand shown. In short, it runs like this:
as §1

Sequence of ETV6 (P41212 whole entry): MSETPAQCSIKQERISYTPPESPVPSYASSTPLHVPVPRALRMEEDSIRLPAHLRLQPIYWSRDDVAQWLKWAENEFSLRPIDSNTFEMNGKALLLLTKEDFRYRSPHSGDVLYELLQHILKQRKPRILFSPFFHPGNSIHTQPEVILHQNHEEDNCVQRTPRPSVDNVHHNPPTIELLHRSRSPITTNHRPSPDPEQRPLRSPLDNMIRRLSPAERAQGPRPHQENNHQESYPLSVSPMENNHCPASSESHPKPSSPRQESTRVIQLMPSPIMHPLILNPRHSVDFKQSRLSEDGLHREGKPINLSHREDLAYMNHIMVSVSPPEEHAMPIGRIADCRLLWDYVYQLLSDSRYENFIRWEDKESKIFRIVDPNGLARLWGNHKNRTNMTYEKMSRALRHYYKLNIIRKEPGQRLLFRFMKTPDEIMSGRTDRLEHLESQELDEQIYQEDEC
Sequence of HSF1 (Q00613 whole entry): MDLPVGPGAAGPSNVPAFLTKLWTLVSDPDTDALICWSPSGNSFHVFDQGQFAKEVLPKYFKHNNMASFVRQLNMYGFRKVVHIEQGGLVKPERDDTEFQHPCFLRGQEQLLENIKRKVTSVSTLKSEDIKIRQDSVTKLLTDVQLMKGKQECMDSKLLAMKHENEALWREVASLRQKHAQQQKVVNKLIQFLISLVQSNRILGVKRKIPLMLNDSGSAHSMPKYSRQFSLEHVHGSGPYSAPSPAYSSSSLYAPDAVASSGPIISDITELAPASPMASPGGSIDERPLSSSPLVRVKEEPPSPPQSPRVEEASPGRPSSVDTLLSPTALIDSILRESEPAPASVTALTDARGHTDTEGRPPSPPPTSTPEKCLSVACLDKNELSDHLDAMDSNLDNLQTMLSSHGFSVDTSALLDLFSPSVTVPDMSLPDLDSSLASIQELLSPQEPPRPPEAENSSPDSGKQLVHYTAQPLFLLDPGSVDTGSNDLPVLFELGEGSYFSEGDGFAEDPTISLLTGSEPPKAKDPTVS
Sequence of ETV5 (P41161 whole entry): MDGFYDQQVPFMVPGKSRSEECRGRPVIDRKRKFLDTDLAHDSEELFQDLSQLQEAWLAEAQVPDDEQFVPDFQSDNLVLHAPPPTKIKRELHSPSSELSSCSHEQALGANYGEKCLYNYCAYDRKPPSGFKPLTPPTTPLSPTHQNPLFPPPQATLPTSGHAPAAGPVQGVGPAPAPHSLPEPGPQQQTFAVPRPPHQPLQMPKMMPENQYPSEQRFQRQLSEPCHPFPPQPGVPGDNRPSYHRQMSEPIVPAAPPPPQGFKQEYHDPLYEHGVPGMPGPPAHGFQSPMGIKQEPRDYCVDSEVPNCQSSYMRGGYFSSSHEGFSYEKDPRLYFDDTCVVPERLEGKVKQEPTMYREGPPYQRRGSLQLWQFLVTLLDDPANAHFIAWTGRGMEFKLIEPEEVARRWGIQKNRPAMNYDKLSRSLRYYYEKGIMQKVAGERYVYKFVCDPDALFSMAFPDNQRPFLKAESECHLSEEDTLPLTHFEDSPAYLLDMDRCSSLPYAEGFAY
Sequence of ELF4 (Q99607 whole entry): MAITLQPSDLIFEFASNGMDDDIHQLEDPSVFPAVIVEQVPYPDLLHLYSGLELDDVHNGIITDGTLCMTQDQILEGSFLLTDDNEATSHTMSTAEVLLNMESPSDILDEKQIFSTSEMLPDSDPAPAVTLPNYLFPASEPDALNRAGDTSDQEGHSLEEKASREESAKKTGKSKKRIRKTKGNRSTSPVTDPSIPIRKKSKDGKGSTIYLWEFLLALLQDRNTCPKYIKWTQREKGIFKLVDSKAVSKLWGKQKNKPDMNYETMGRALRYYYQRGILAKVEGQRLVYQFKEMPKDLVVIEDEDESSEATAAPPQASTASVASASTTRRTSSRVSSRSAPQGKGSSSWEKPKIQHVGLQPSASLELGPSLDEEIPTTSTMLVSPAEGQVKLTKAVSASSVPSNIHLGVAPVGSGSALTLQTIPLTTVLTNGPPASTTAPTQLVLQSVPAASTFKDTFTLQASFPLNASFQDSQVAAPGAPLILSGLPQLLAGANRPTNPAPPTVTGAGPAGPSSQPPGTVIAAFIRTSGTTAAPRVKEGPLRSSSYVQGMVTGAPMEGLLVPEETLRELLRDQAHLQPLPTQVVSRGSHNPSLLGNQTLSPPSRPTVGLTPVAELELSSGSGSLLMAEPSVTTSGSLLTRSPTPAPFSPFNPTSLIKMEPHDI
Sequence of CRX (O43186 whole entry): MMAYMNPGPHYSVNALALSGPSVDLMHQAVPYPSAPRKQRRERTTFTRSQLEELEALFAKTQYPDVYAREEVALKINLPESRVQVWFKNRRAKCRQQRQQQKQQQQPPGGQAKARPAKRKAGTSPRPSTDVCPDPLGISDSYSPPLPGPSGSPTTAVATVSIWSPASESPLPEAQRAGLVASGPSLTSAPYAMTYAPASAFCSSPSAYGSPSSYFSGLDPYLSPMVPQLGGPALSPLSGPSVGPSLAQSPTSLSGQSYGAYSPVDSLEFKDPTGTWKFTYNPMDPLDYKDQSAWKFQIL

Regarding CTCTAT, the binding signal in experiment [1] is 1.11 fold enrichment (6-mer frequency, TF over GST control); in experiment [2], 1.15 fold enrichment (6-mer frequency, TF over GST control); in [3], 1.11 fold enrichment (6-mer frequency, TF over GST control); in [4] it was 1.05 fold enrichment (6-mer frequency, TF over GST control); in experiment [5], 1.18 fold enrichment (6-mer frequency, TF over GST control); in [6], 1.19 fold enrichment (6-mer frequency, TF over GST control). Further, the binding signal in experiment [7] is 1.21 fold enrichment (6-mer frequency, TF over GST control); in experiment [8], 1.2 fold enrichment (6-mer frequency, TF over GST control); in experiment [9] it was 1.1 fold enrichment (6-mer frequency, TF over GST control); in experiment [10], 1.13 fold enrichment (6-mer frequency, TF over GST control); in [11], 1.22 fold enrichment (6-mer frequency, TF over GST control); in [12], 1.14 fold enrichment (6-mer frequency, TF over GST control). For the same sequence, the binding signal was 1.16 fold enrichment (6-mer frequency, TF over GST control) in [13]; 1.16 fold enrichment (6-mer frequency, TF over GST control) in experiment [14]; 1.18 fold enrichment (6-mer frequency, TF over GST control) in experiment [15]; 1.14 fold enrichment (6-mer frequency, TF over GST control) in experiment [16]; 1.08 fold enrichment (6-mer frequency, TF over GST control) in experiment [17]; 1.06 fold enrichment (6-mer frequency, TF over GST control) in experiment [18].
